{"source": "PubChem BioAssay (NCI)", "note": "Compounds without any hit were thinned out: in the full panel of roughly 83,000, 20% have a hit.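 The endpoint reported here, percent growth, reads 100 for growth as untreated, 0 for no net growth and -100 for all cells dead.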 Activity calls are given as the source filed them."}
{"system": "COLO 205 colon", "experiment": "NCI-60 one-dose screen, 48 h (100 = growth as untreated, 0 = no growth, -100 = all killed)", "details": "10 µM unless noted", "description": "Cells are grown in 96 well plates and exposed to the test compound for 48 hours. Compounds are tested at a single concentration, which is 10^-5 M for most compounds. The reported endpoint is percent growth (GI% or GIPRCNT), where numbers from 0 - 100% represent growth inhibition, and numbers from -100% - 0 represent cell death. For example, a value of 40 represents 60% growth inhibition. A value of 0 means no net growth occurred over the course of the experiment. A value of -40 indicates 40% of cells at the beginning of the experiment died by the end of the experiment. A value of -100 means all cells are dead at the end of the experiment.\nNCI-60 Human Tumor Cell Lines Screen was performed using the standard one-dose NCI protocol, which is described in more detail at https://dtp.cancer.gov/discovery_development/nci-60/default.htm.\nCompounds with GIPRCNT values below 10 were considered active. Activity score was based on GIPRCNT using the following formula: […]\nScore is 0 for GIPRCNT values of 100 or above, 50 for GIPRCNT values of 0, and 100 for GIPRCNT values of -100."}
{"smiles": "Fc1cc2c(cc1Cl)N(c1ncnc3ccc(-c4cnc5[nH]ncc5c4)cc13)CC2", "growth": "79.2% (inactive)"}
{"smiles": "CN1C(=O)/C(=C/c2ccc(C(=O)Nc3ncc(Cc4ccc(Cl)cc4)s3)cc2)SC1=S", "growth": "80.3% (inactive)"}
{"smiles": "N#Cc1nc(-c2ccccc2)oc1S(=O)(=O)N1CCOCC1", "growth": "0.0605% (active)"}
{"smiles": "COc1ccc(/C(C)=C(/c2ccc(OCCCN(C)C)cc2)c2ccc(OC(=O)Cc3ccccc3)cc2)cc1", "growth": "76.1% (inactive)"}
{"smiles": "N#Cc1cccc(-c2c(-c3ccc4ccccc4c3)oc3ccccc3c2=O)c1", "growth": "36.7% (inactive)"}
{"smiles": "N#CC1=C(N)Oc2c(sc3c(F)cccc23)C1c1ccc(F)cc1", "note": "(stereo not given)", "growth": "13% (inactive)"}
{"smiles": "Cc1cc(Cl)ccc1Nc1nc(C(F)(F)F)ccc1C(=O)N/N=C/c1ccc([N+](=O)[O-])cc1", "growth": "-65.6% (active)"}
{"smiles": "C#Cc1cccc(Nc2ncnc3ccc(-c4cnc(N)nc4)cc23)c1", "growth": "52.6% (inactive)"}
{"smiles": "O=C(Nc1ncc(Cc2ccc(Cl)c(C(F)(F)F)c2)s1)c1ccc2nnsc2c1", "growth": "57.3% (inactive)"}
{"smiles": "O=Cc1ccc([N+](=O)[O-])s1", "growth": "107% (inactive)"}
{"smiles": "Fc1ccc(Nc2nc3nonc3nc2Nc2ccc(I)cc2)cc1", "growth": "-64.4% (active)"}
{"smiles": "COc1cc(C(=O)n2nc(N3CCN(C)CC3)c3cc(N)ccc32)cc(OC)c1OC", "growth": "107% (inactive)"}
{"smiles": "CCN(CC)CCSc1nc(-c2ccccc2)c(C#N)c(=O)[nH]1", "growth": "94.9% (inactive)"}
{"smiles": "CCOC(=O)Cn1c(O)c(N=Nc2ccc(S(N)(=O)=O)cc2)c2cc(Br)ccc21", "growth": "58% (inactive)"}
{"smiles": "O=Nc1c(-c2c(O)[nH]c3ncccc23)[nH]c2ccccc12", "growth": "108% (inactive)"}
{"smiles": "COc1ccc2nc3ccc(OC)cc3c(SCCCN)c2c1", "growth": "48.9% (inactive)"}
{"smiles": "COc1cccc(/C=C/C(=O)c2cc3c(N)c(C(=O)Nc4ccccc4)sc3nc2C)c1", "growth": "67.6% (inactive)"}
{"smiles": "COc1ccc(-c2nnc3n(C)c(=O)c4ccccc4n23)cc1N", "growth": "-22.2% (active)"}
{"smiles": "COc1ccc(C(=O)C2C(c3ccc(OC)cc3)CN(C)C23C(=O)Nc2ccccc23)cc1", "note": "(stereo not given)", "growth": "105% (inactive)"}
{"smiles": "Cn1ccc2c3c(ccc21)CC3=O", "growth": "119% (inactive)"}
{"smiles": "O=C1c2ccc3c4ccc5c6c(ccc(c7ccc(c2c37)C(=O)N1CCC[P+](c1ccccc1)(c1ccccc1)c1ccccc1)c64)C(=O)N(CCC[P+](c1ccccc1)(c1ccccc1)c1ccccc1)C5=O", "growth": "15.5% (inactive)"}
{"smiles": "C=C(C)[C@@H]1CC[C@]2(C(=O)NCCNCCN)CC[C@]3(C)[C@H](CC[C@@H]4[C@@]5(C)C/C(=C/c6ccncc6)C(=O)C(C)(C)[C@@H]5CC[C@]43C)[C@@H]12", "growth": "88.9% (inactive)"}
{"smiles": "CC(=O)c1cc(O)c2ccccc2c1O", "growth": "116% (inactive)"}
{"smiles": "C#CCOc1ccc2ncnc(Nc3cccc(NC(=O)C=C)c3)c2c1", "growth": "87.5% (inactive)"}
{"smiles": "CCCCNC(=O)Oc1ccc(/C(=C(/CC)Cc2ccccc2)c2ccc(OCCN3CCCCCC3)cc2)cc1", "growth": "-75% (active)"}
{"smiles": "CCSc1nc(NC)c2cc(-c3ccc(C(F)(F)F)cc3)ccc2n1", "growth": "107% (inactive)"}
{"smiles": "Nc1ncnc2c1N=C(c1ccc3c(c1)OCO3)CC(c1ccc([N+](=O)[O-])cc1)N2", "note": "(stereo not given)", "growth": "97.6% (inactive)"}
{"smiles": "CC(C)N1CCN(Cc2ccc3c(NNC(=O)c4ccccc4)nc4cc(F)ccc4n23)CC1", "growth": "17.1% (inactive)"}
{"smiles": "CC(C)c1ccc(COCc2cc(CN3CCCC3)c(O)c3ncccc23)cc1", "growth": "18.9% (inactive)"}
{"smiles": "CCN(CC)CCCN1C(=O)c2c(c(C)c3c(oc4cc(O)ccc43)c2C)C1=O", "growth": "57.4% (inactive)"}
{"smiles": "CC(C)(C)n1cc(-c2ccnc(NCCNS(=O)(=O)c3cccc4ccccc34)c2)c(-c2cccc(F)c2)n1", "growth": "-67.9% (active)"}
{"smiles": "C=CCn1c(SCC(=O)NCc2cc(C)c(O)c(C)c2)nc2ccc(Cl)cc2c1=O", "growth": "116% (inactive)"}
{"smiles": "Cc1ccc(Sc2nnc(/N=C3\\C(=O)Nc4ccccc43)s2)cc1", "growth": "116% (inactive)"}
{"smiles": "CC1(C)CC[C@]2(c3nnc(-c4ccncc4)o3)CC[C@H]3C(=CC[C@H]4[C@@]3(C)CC[C@H]3C(C)(C)C(=O)CC[C@]43C)[C@@H]2C1", "growth": "67.9% (inactive)"}
{"smiles": "C#COc1cccc(Nc2ncnc3ncc(NC(=O)CCl)cc23)c1", "growth": "-46.9% [6.25 µM] (active)"}
{"smiles": "O=C(/C=C/c1ccc(Cl)cc1)c1cccc(Nc2nc(Nc3ccccc3)nc(Nc3ccccc3)n2)c1", "growth": "93.1% (inactive)"}
{"smiles": "O=C(O)c1ccc(-n2cc(/C=N/Nc3ccc(F)cc3)c(-c3cc4ccccc4oc3=O)n2)cc1", "growth": "110% (inactive)"}
{"smiles": "Cc1cc2c(O)c(-c3cc(Cl)ccc3Cl)c3sc(=O)oc3c2cc1C", "growth": "112% (inactive)"}
{"smiles": "Cc1c(-c2nc3ccc(F)cc3c(=O)[nH]2)c2ccccc2n1C", "growth": "30.9% (inactive)"}
{"smiles": "O=C(CSc1nc2ccc([N+](=O)[O-])cc2[nH]1)Nc1ccc(F)cc1", "growth": "68.3% (inactive)"}
